In PubChem BioAssay (NCATS):
Records with an inconclusive call do not appear. The source holds several records for some structures; these can differ, active in one and inactive in another. Active and inactive are the calls of the source. Unless noted, calls come from the whole dose curve; as a rule, active = well fitted curve in the direction sought with a large enough effect; inconclusive = small, poorly fitted or top-dose-only effect, or another doubt; inactive = no such curve, though single readings can be large; an effect the other way counts as inactive or inconclusive.

Tests used:
[1] = biological target: Rap guanine nucleotide exchange factor 3 (Homo sapiens) (UniProt O95398); assay: Confirmatory qHTS for agonist of cAMP-regulated guanine nucleotide exchange factor 3 (EPAC1) (AID 1645881);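 note: EPAC1 catalysed release of BODIPY-GDP from Rap1B seen as fluorescence loss; 100% = effect of cAMP agonist control; nearly all actives have a fitted effect of over 75% in size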
Sequence of Rap guanine nucleotide exchange factor 3 (Homo sapiens) (O95398 whole entry, looked up): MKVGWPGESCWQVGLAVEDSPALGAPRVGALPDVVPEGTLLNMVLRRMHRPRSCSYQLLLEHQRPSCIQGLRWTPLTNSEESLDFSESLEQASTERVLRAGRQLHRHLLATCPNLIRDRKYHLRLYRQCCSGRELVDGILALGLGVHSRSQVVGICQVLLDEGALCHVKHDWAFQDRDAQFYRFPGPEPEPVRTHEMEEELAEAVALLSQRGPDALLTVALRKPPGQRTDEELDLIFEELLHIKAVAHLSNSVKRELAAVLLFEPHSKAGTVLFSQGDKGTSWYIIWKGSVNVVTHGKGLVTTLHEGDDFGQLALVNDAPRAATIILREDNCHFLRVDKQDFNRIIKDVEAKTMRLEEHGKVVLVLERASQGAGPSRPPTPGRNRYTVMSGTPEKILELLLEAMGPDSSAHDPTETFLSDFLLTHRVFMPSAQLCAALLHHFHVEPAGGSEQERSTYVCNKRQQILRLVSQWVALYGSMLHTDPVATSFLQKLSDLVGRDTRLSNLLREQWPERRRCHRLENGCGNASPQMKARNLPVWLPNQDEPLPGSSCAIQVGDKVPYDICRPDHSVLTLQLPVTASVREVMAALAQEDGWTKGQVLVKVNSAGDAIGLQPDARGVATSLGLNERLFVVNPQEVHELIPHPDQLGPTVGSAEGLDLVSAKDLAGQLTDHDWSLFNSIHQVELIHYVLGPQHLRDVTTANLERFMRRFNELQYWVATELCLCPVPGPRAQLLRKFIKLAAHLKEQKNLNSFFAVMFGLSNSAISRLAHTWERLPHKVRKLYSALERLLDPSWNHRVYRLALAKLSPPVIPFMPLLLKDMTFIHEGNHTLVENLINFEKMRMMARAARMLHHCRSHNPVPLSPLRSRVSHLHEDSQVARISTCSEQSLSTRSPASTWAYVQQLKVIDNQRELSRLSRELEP

[2] = qHTS Assay for Identification of Small Molecule Antagonists for NFkB Signaling Pathway (AID 895; active = well fitted inhibition curve with a large enough effect in the signal ratio, with a control signal flat, not every such curve was filed as active; the % refers to the signal ratio; note: % is set by controls: 0 for no effect and ±100 for the full control effect)
Method in brief: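 ME-180 NFkB-bla cells (beta-lactamase under NFkB response element), plated overnight, treated with compound then 10 pM TNF alpha (about EC50) for 5 hrs at 37 C. LiveBLAzer FRET read at 460/530 nm emission, 405 nm excitation.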

[3] = Confirmation and Secondary Assay for Modulators of Hemoglobin Beta Chain Splicing at IVS2 654 locus (AID 910);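 note: HeLa cells stably carrying EGFP split by mutant beta-globin IVS2-654 intron; % of control where 0% means no effect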
Method in brief: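 HeLa cells stably expressing EGFP interrupted by β-globin IVS2-654 intron, seeded overnight in Opti-MEM/2% FCS, then treated 2 days at 37 °C. Restored splicing read as total peak GFP intensity per well by laser scanning cytometry (488 nm excitation, 500–520 nm emission); 500 nM antisense PNA as control.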

[4] = Confirmation and Secondary Assay for Modulators of Hemoglobin Beta Chain Splicing at IVS2 705 locus (AID 930);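 note: HeLa cells stably expressing the EGFP-705 splicing reporter; GFP fluorescence per well restored by corrected splicing of the IVS2-705 intron in EGFP; % of control where 0% means no effect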
Method in brief: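 Fluorescence gain (488 nm laser, 500-520 nm PMT) reflects restored correct splicing of a mutant IVS2-705 intron inside EGFP in stably transfected HeLa cells after 2-day compound treatment.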

[5] = qHTS assay for cell viability of HEK293 cells (AID 743288); conditions: ATP luminescence (CellTiter-Glo), 18 h; max response: hits give low values; note: nearly all actives have a fitted effect of over 50% in size; note: potency is the fitted concentration of half-maximal effect; for max response: % is set by controls: 0 for no effect and ±100 for the full control effect
Method in brief: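 HEK293, 18 h, 37 C, ATP luminescence. Cells at 2,000/well were allowed at least 5 h to settle before dosing; CellTiter-Glo developed 30 min at RT.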

[6] = biological target: ATP-dependent 6-phosphofructokinase (Trypanosoma brucei brucei) (UniProt O15648); assay: qHTS Assay to Find Inhibitors of T. brucei phosphofructokinase: hit validation (AID 492961); note: % is set by controls: 0 for no effect and ±100 for the full control effect
Sequence of ATP-dependent 6-phosphofructokinase (Trypanosoma brucei brucei) (O15648 whole entry, looked up): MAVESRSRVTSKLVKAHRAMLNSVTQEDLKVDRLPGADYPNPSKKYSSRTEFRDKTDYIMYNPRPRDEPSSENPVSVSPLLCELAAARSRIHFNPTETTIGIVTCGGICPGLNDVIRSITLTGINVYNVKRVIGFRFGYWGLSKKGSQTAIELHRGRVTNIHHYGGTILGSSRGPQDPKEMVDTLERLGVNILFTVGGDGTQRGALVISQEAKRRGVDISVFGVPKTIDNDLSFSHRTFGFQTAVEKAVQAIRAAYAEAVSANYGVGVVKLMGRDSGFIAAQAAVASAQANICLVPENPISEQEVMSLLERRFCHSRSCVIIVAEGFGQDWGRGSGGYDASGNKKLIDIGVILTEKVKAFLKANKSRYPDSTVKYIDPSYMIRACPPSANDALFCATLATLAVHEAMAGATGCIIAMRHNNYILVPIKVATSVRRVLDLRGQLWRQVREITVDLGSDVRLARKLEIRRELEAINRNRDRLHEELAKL
Method in brief: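 Luminescence from ADP-Glo reports ADP generated as T. brucei PFK (1.25 nM) phosphorylates 0.5 mM fructose-6-phosphate using 0.1 mM ATP. Reactions ran 45 min at room temperature, pH 8.0.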

[7] = S16 Schwann cell PMP22 intronic element firefly luciferase assay (AID 624032); note: nearly all actives have a fitted effect of over 30% in size; note: potency is the fitted concentration of half-maximal effect
Method in brief: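 Rat S16 Schwann cells stably carrying firefly luciferase driven by a PMP22 intronic element, in 10% FBS, treated 24 h at 37 C. ONE-Glo luminescence normalized to PTC124 control and DMSO (0%); curves classed by r2, magnitude and activity.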

[8] = S16 Schwann cell PMP22 intronic element beta-lactamase assay (AID 624044; calls by dose curve;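 note: 0% = DMSO and -100% = potassium clavulanate positive control; nearly all actives have a fitted effect of over 15% in size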)
Method in brief: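 Beta-lactamase reporter under a PMP22 intronic regulatory element in stable S16 rat Schwann cells; 24 h compound exposure. 460 nm blue signal normalized between DMSO (0%) and potassium clavulanate, with 535 nm FRET tracking viability; curves classed by r2 and response.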

[9] = system: AA1029; assay: qHTS profiling for inhibitors of Plasmodium falciparum proliferation (AID 504749); note: nearly all actives have a fitted effect of over 60% in size; note: potency is the fitted concentration of half-maximal effect; conditions: P. falciparum in erythrocytes, SYBR Green DNA, 72 h; series mostly up to 28.7 µM
Method in brief: (§1)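 SYBR Green fluorescence (ex 485 nm, em 535 nm) reports parasite DNA after 72 h compound exposure of infected red cells at 0.3% parasitemia, 2.5% hematocrit; signal normalized to 0.29 uM artemisinin and vehicle wells.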

[10] = system: CP215; assay: as above; conditions: P. falciparum in erythrocytes, SYBR Green DNA, 72 h; series mostly up to 28.7 µM
Method in brief: as §1

[11] = system: CP217; assay: as above; conditions: P. falciparum in erythrocytes, SYBR Green DNA, 72 h; series mostly up to 28.7 µM
Method in brief: as §1

[12] = system: CP250; assay: as above; conditions: P. falciparum in erythrocytes, SYBR Green DNA, 72 h; series mostly up to 28.7 µM
Method in brief: as §1

[13] = system: CP252; assay: as above; conditions: P. falciparum in erythrocytes, SYBR Green DNA, 72 h; series mostly up to 28.7 µM
Method in brief: as §1

[14] = system: CP256; assay: as above; conditions: P. falciparum in erythrocytes, SYBR Green DNA, 72 h; series mostly up to 28.7 µM
Method in brief: as §1

[15] = system: CP260; assay: as above; conditions: P. falciparum in erythrocytes, SYBR Green DNA, 72 h; series mostly up to 28.7 µM
Method in brief: as §1

[16] = system: CP315; assay: as above; conditions: P. falciparum in erythrocytes, SYBR Green DNA, 72 h; series mostly up to 28.7 µM
Method in brief: as §1

[17] = system: JCK; assay: as above; conditions: P. falciparum in erythrocytes, SYBR Green DNA, 72 h; series mostly up to 28.7 µM
Method in brief: as §1

[18] = system: N140; assay: as above; conditions: P. falciparum in erythrocytes, SYBR Green DNA, 72 h; series mostly up to 28.7 µM
Method in brief: as §1

[19] = system: SC27B; assay: as above; conditions: P. falciparum in erythrocytes, SYBR Green DNA, 72 h; series mostly up to 28.7 µM
Method in brief: as §1

[20] = system: TAB165; assay: as above; conditions: P. falciparum in erythrocytes, SYBR Green DNA, 72 h; series mostly up to 28.7 µM
Method in brief: as §1

C=C(C)CN1CC[C@@]23c4c5ccc(O)c4O[C@H]2c2[nH]c4ccccc4c2C[C@]3(O)[C@@H]1C5
inactive: outcome [1]

C=C(C)[C@H]1CN[C@H](C(=O)O)[C@@H]1CC(=O)O
inactive: Potency [2]

Cc1ccc(C[N+](C)(C)C)o1
inactive: Potency [3] | outcome [4]

C/C(O)=C(/C#N)C(=O)Nc1cc(Br)ccc1Br
inactive: Potency [2]

Cc1ccc2cc3c(ccc4ccccc43)c3c2c1CC3
inactive: max response [5] -7.81%

CC(C)(c1ccc(OCC2CO2)cc1)c1ccc(OCC2CO2)cc1 (stereo not drawn)
inactive: max response [5] -24%
active: Potency [5] 70.8 µM

CCN1C[C@]2(COC)[C@H](O)C[C@H](OC)[C@]34C1C([C@H](OC)[C@H]23)[C@]1(OC(C)=O)C2[C@@H](OC(=O)c3ccccc3)C(O)(C[C@H]24)[C@@H](OC)[C@@H]1O
inactive: Potency [6] | Potency [7] | Potency [8] | Potency [9] | Potency [10] | Potency [11] | Potency [12] | Potency [13] | Potency [14] | Potency [15] | Potency [16] | Potency [17] | Potency [18] | Potency [19] | Potency [20]

CC(C)[C@@]1(NC(=O)[C@H]2CC3c4cccc5[nH]cc(c45)C[C@H]3N(C)C2)O[C@@]2(O)C3CCCN3C(=O)[C@@H](Cc3ccccc3)N2C1=O (stereo partly drawn)
active: Potency [7] 5.1 µM | Potency [9] 3.16 µM | Potency [10] 5.36 µM | Potency [11] 3.98 µM | Potency [12] 12.6 µM | Potency [13] 3.98 µM | Potency [14] 7.94 µM | Potency [15] 3.16 µM | Potency [16] 9.53 µM | Potency [17] 7.94 µM | Potency [18] 0.447 µM | Potency [19] 2 µM | Potency [20] 0.562 µM
inactive: Potency [6] | Potency [8]

C(=C/c1ccccc1)/CN1CCN(CCOC(c2ccccc2)c2ccccc2)CC1
inactive: outcome [1]

O=C(O)c1ccccc1-c1c2cc(Br)c(=O)cc-2oc2[c]([Hg])c(O)c(Br)cc12
inactive: Potency [3] | outcome [4] | Potency [7] | Potency [8] | Potency [9] | Potency [10] | Potency [11] | Potency [12] | Potency [13] | Potency [14] | Potency [15] | Potency [16] | Potency [17] | Potency [18] | Potency [19] | Potency [20]

CC(C)(O)[C@H]1O[C@@H]2CC[C@]3(C)[C@@]4(C)c5[nH]c6ccccc6c5C[C@@H]4CC[C@]3(O)C2=CC1=O
inactive: outcome [1]

CCN(CC)CCO[C@H]1CC[C@@]2(C)C(=CC[C@@H]3[C@H]2CC[C@]2(C)C(=O)CC[C@H]32)C1
active: Potency [7] 9.07 µM
inactive: Potency [6] | Potency [8] | Potency [9] | Potency [10] | Potency [11] | Potency [13] | Potency [14] | Potency [15] | Potency [16] | Potency [17] | Potency [18] | Potency [19] | Potency [20]

c1cncc(C2CCCCN2)c1 (stereo not drawn)
inactive: Potency [3] | outcome [4]

COC(=O)N1CCN(C(=O)Cc2ccc(Cl)c(Cl)c2)[C@H](CN2CCCC2)C1
inactive: Potency [2]
